Assay outcomes: PubChem BioAssay, National Center for Advancing Translational Sciences (NCATS)
The entries come from a sample that favours hits as a whole.
HT1080 IDH1KD tx – HT-1080 IDH1 knockdown cell toxicity (counter line). HT-1080 IDH1 knockdown viability, ATP luminescence, 48 h. 360,000 tested, 2% active. Potency, µM (series often up to 46.1 µM), for the others: top-dose activity, negative = toxicity, actives largely listed as cytotoxic;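 further: potency means the concentration at half of the fitted maximal effect; 0% = DMSO wells and -100% = cell-free medium wells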
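IDH1KD HT-1080 cells, 750/well, RPMI + 5% FBS; compound pinned after 2 h settling; 48 h, 37 °C; CellTiter-Glo luminescence; % activity normalised to DMSO and no-cell wells; curves fitted, classed by r2 and efficacy.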
ALOX12 inh – blocks human arachidonate 12S-lipoxygenase. P18054. purified 12hLO, xylenol orange hydroperoxide absorbance. Potency, µM (titrated, usually from 108 µM), for inactives: top-dose activity change, negative = inhibition, usual class: inhibitors. 580,000 tested, 1.1% active; further: potency means the concentration at half of the fitted maximal effect
Target sequence (P18054 whole entry, looked up): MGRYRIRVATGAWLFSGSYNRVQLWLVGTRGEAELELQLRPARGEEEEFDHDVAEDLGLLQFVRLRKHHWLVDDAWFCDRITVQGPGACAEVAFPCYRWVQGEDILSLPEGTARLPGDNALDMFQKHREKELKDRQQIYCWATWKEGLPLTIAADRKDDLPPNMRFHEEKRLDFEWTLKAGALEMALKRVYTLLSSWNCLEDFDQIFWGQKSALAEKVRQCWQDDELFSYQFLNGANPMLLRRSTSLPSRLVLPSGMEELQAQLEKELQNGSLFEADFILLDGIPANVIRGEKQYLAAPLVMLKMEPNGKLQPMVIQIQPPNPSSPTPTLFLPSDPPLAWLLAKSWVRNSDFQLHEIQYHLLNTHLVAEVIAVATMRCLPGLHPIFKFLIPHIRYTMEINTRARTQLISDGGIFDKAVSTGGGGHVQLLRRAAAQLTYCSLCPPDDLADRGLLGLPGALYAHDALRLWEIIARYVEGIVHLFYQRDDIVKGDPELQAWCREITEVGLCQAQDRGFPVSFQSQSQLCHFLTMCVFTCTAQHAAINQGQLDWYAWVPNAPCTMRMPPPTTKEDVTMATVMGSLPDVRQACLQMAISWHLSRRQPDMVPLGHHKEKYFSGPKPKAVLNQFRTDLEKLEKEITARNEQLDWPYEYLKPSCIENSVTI
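Hydroperoxide product was detected by ferrous iron/xylenol orange as the 573 to 405 nm absorbance ratio. Arachidonic acid at 40 uM (final) was turned over for 30 min at room temperature by 150 nM human 12hLO, pH 7.0 Hepes buffer, after 15 min compound preincubation.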
TDP1 cell noCPT – qHTS for Inhibitors of human tyrosyl-DNA phosphodiesterase 1 (TDP1): qHTS in cells in absence of CPT. Potency, µM (doses to about 46.2 µM), for inactives: at the highest dose activity change, negative = growth inhibition, actives largely listed as inhibitors. DT40 Tdp1-/- hTDP1 cells, no CPT, ATP luminescence, 48 h. 420,000 tested, 15% active; further: potency means the concentration at half of the fitted maximal effect; nearly all actives have a fitted effect of over 55% in size
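DT40 Tdp1-/-;hTDP1 cells, no CPT (DMSO vehicle only), 400 cells/well; compounds pin-transferred; ≥48 hr, 37 °C; CellTiter-Glo 30 min RT dark, luminescence read.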
DT40 TDP1 CPT – DT40-hTDP1 cell growth loss with CPT | chicken DT40 Tdp1-/-;hTDP1 cells + 20 nM CPT, ATP luminescence, 48 h | Potency, µM (highest dose often 46.2 µM), without a hit: top-dose activity change, negative = growth inhibition, hits mostly inhibitors | 420,000 tested, 12% active | AID 686979; further: potency means the concentration at half of the fitted maximal effect; nearly all actives have a fitted effect of over 55% in size
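Chicken DT40 Tdp1-/- cells stably complemented with human TDP1 were seeded at 400 cells/well in medium containing 20 nM camptothecin, exposed to pin-transferred compounds, and grown at 37 °C for at least 48 hr. Viability was read as ATP luminescence.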
IL-1B inflam inh – inhibitors of inflammasome signaling (IL-1 beta secretion); activity change, % at 57.5 µM; THP-1 LPS/ATP IL-1B secretion, AlphaLISA, 16 h; active compounds read low; 360,000 tested, 4.7% active; AID 743279; in the data active means activity change below about -50%; inconclusive means mostly about -30% to -49%
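THP-1 cells pretreated 1 hr with compounds (up to 57.5 uM final), then stimulated with LPS (250 ng/mL final) plus ATP (1.25 mM final); secreted IL-1B measured by AlphaLISA after 16 hr, decreased signal indicating inhibition.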
HT1080NT lethal – kills 2HG-producing HT-1080-NT fibrosarcoma cells; HT-1080-NT fibrosarcoma viability, CellTiter-Glo ATP luminescence, 48 h; Potency, µM (titrated, usually from 46.1 µM), for inactives: at the highest dose activity, negative = less viability, most hits filed as cytotoxic; 360,000 tested, 1.6% active; AID 686970;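 further: NT is the 2HG producing partner of a matched IDH1 knockdown line; potency means the concentration at half of the fitted maximal effect; 0% = DMSO-treated cells and -100% = media-only wells without cells; nearly all actives have a fitted effect of over 55% in size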
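HT-1080-NT fibrosarcoma cells (2HG-overproducing), 750 cells/well in RPMI with 5% FBS, dosed after 2 h and incubated 48 h at 37C. CellTiter-Glo luminescence normalized to DMSO and no-cell wells; concentration-response curves fitted and classed.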
Active calls of the source: *; i = inactive; u = inconclusive; x = no result shown; [ ] = dose if it differs, or a comment. Unless noted, the call rests on the fitted dose curve; in most records, active means well fitted curve in the direction sought with a large enough effect; inconclusive means small, poorly fitted or top-dose-only effect, or another doubt; inactive means no such curve, though single readings can be large; an effect the other way counts as inactive or inconclusive. Unless noted, on the % scale 0 is the no-effect control and ±100 the full control effect.

SMILES	HT1080 IDH1KD tx	ALOX12 inh	TDP1 cell noCPT	DT40 TDP1 CPT	IL-1B inflam inh	HT1080NT lethal
CC(C)Oc1ccc(CN2CCC2(C)C(=O)NCc2cccc3ccccc23)cc1 (stereo unspecified)	u	-3.4%	14.6µM*	11.6µM*	-19.4	18.4µM*
COc1ccc(N2CCN(C(=O)c3cc4c(=O)n(Cc5ccco5)ccc4nc3C)CC2)cc1	x	-27.7%	u	u	x	x
CN(C)c1ccc(Nc2ncnc3ccc(Br)cc23)cc1	-6.4%	-10.8%	u	u	-10.1	-3.9%
CC(C)(CNC(=O)CCCNC(=O)C1CC1)c1ccccc1	x	-25.5%	x	x	x	x
COC(=O)CCCNC(=O)C12CC3CC(CC(C3)C1)C2	x	-21.3%	x	x	x	x
Cc1ccc(NC(=O)Cn2c(=O)oc3cc(S(=O)(=O)N4CCCCC4)ccc32)c(Cl)c1	x	-17.3%	11.6µM*	u	x	x
Cc1cc(-c2[nH]c3ccccc3c2C=O)c(C)s1	x	-38.5%	x	x	x	x
CC(=O)c1c(C)[nH]c(C(=O)CSc2ccc(Br)cc2)c1C	x	7.1%	x	x	x	x
Cc1ccc(C(=O)NC(=S)Nc2ccc(NC(=O)c3cccs3)cc2)cc1[N+](=O)[O-]	20.6µM*	1.3%	3.66µM*	8.2µM*	11.7	u
COc1cccc(NC(=O)COc2ccc3c(C)cc(=O)oc3c2)c1	x	-9.0%	x	x	x	x
Cc1nc(CS(=O)(=O)c2ccc(Cl)cc2)cc(N2CCOCC2)n1	11.7%	155.1%	-7.8%	-7.8%	15.1	13.3%
CC(=O)NC(C)(c1ccccc1)c1nc(-c2ccc(N(C)C)cc2)cs1 (stereo unspecified)	u	u	23.1µM*	16.4µM*	-2.6	4.6%
COc1ccc(-n2nnc3c(SC(C(C)=O)C(=O)N(C)C)ncnc32)cc1 (stereo unspecified)	17.5%	u	16.4µM*	18.4µM*	0.0	3.2%
COc1ccc(-c2nc(-c3ccccc3)nc3c2CN([S+](=O)([O-])c2cccs2)CC3)cc1	x	10.5%	x	x	x	x
CSc1ccc(CN2CCC2(C)C(=O)Nc2cccc(Oc3ccccc3)c2)cc1 (stereo unspecified)	-11.4%	6.3%	14.6µM*	18.4µM*	15.0	-8.6%
CCCCSc1nnc(CNC(=O)C23CC4CC(CC(C4)C2)C3)n1Cc1ccccc1	-3.1%	1.0%	14.6µM*	16.4µM*	u	-7.7%
CCC(=O)N1CCc2cc(Br)cc(S(=O)(=O)N3CCN(c4ccccc4OC)CC3)c21	x	-24.7%	23.1µM*	u	x	x
CCC(=O)N1CCc2c(C(=O)NCc3cccc(OC)c3OC)cccc21	x	38.6%	x	x	x	x
CC1Cc2ccccc2N1S(=O)(=O)c1cccs1 (stereo unspecified)	-11.3%	-26.9%	16.4µM*	20.6µM*	0.0	0.7%
COc1ccc2c(c1)c(C(C)=O)c(C)n2C	8.8%	0.1%	u	6.7%	-7.7	21.4%
COc1ccccc1CCNC(=O)C(=O)NCC(c1ccco1)S(=O)(=O)c1cccs1 (stereo unspecified)	x	1.0%	u	20.6µM*	x	x
CCN1C(=O)[C@@H]2[C@@H](c3ccc(-c4ccc(OC)cc4)cc3)N3CCCC[C@@]3(C(=O)OC)[C@@H]2C1=O	-13.5%	u	16.4µM*	25.9µM*	-6.3	-1.3%
O=c1c2cc([N+](=O)[O-])ccc2nc(CN2CCN(c3ccccn3)CC2)n1-c1ccccc1F	5.4%	13.5%	14.6µM*	u	32.4	10.9%
CC(=O)Nc1ccc(S(=O)(=O)N(Cc2ccccc2)c2ccccc2)cc1	u	-3.3%	u	-1.6%	24.0	-25.6%
CCN(CC)C(=S)SCc1ccc(C(=O)O)cc1	x	-17.9%	x	x	x	x
SMILES	HT1080 IDH1KD tx	ALOX12 inh	TDP1 cell noCPT	DT40 TDP1 CPT	IL-1B inflam inh	HT1080NT lethal
O=C(NCc1cccs1)c1ccc(Cn2c(SCc3cccc(F)c3)nc3cccnc32)cc1	x	1.7%	18.4µM*	25.9µM*	x	x
CCOC(=O)N1CCN(Cc2nc3cc(NC(=O)c4ccc(Cl)cc4)ccc3n2C(C)C)CC1	x	43.4%	x	x	x	x
O=C(CCN1C(=O)/C(=C\c2ccccc2)SC1=S)NNC(=O)c1cccnc1	0.9%	2.4%	u	u	16.9	-2.5%
COc1ccc(NC(=O)O[C@@H]2CC[C@]3(C)C(CC[C@@H](O)[C@H]3CC(=O)N3CC[C@@H](O)C3)[C@]2(C)CO)cc1 (stereo partly specified)	x	3.7%	x	x	x	x
COc1ccccc1N1CCN(CC(O)COc2ccc3c(c2)CCC3)CC1 (stereo unspecified)	u	24.6%	u	16.4µM*	-64.2*	-26.8%
CCOc1cc(/C=N/NC(=O)N/N=C/c2ccc(O)c(OCC)c2)ccc1O	2.59µM*	83.1%	2.91µM*	2.59µM*	u	1.84µM*
Cc1ccc([S+](=O)([O-])N2CCC(N3CCCCCC3=O)CC2)cc1	x	12.8%	x	x	x	x
Cc1ccc(NC(=O)CC2Sc3ccc(C(F)(F)F)cc3NC2=O)cc1 (stereo unspecified)	x	-21.9%	0.7%	-7.9%	x	x
Cc1cc(=O)[nH]c(SCC(=O)c2ccc(C(C)C)cc2)n1	-9.4%	u	18.4µM*	-25.7%	21.8	-1.0%
CN(C1CCCCC1)S(=O)(=O)c1ccc(=S)[nH]c1	8.8%	39.8µM*	u	u	6.0	8.4%
COc1cc(Nc2nc3ccccc3nc2C(=O)OC(C)C)cc(OC)c1	x	6.31µM*	x	x	x	x
Cc1cc(C)n(-c2cc(N3CCN(S(=O)(=O)c4ccc5ccccc5c4)CC3)ccc2[N+](=O)[O-])n1	12.5%	0.0%	9.2µM*	u	-9.9	6.3%
O=[N+]([O-])c1ccccc1S(=O)(=O)NCc1cccnc1	0.0%	-10.3%	20.6µM*	8.91µM*	-7.3	24.9%
CCc1c(C)sc2c1CCN(C(=O)Nc1ccc(F)c(Cl)c1)C2c1ccc(F)cc1 (stereo unspecified)	x	-14.3%	16.4µM*	u	x	x
CS(=O)(=O)N1CCc2cc(C(=O)Nc3ccc(-c4nnc5n4CCCCC5)cc3)ccc21	x	-14.4%	x	x	x	x
COc1cc(/C=C/c2nc(C#N)c(NCCCN3CCOCC3)o2)cc(OC)c1OC	x	12.8%	x	x	x	x
CCN(Cc1ccc(Cl)s1)C(=O)Cn1nnc(-c2cccc(C(F)(F)F)c2)n1	x	43.6%	x	x	x	x
Cc1cc(C)cc(C(=O)N(NC(=O)Nc2ccc(Cl)cc2)C(C)(C)C)c1	-22.9%	29.6%	u	14.6µM*	-29.8	-17.0%
O=C(NC1CCN(c2cc(-c3ccccc3)[nH]n2)CC1)c1cnccn1	x	50.5%	x	x	x	x
Cn1nccc1C(=O)N1CCCN(S(=O)(=O)c2ccccc2)CCC(=O)NCC1	x	28.5%	x	x	x	x
